Molecules are shown by their SMILES. Several values for one entry are separate records, joined by “and”; a condition that tells them apart may be missing. Equal entries are not always repeated. Activity calls are given as the source filed them. Rule for the calls: active = hit-call score of the fitted dose curve at least 0.9, where 1 is the maximum; inactive = score below 0.9.

Here are results for 38 compounds from PubChem BioAssay (EPA / NIEHS).

Read-out in the test: Interleukin-8 (IL8), CXCL8 (gene 3576)
The test is described as follows: BSK_MyoF_IL8: BioMAP Diversity Plus: MyoF Assay for Interleukin-8 (IL8) Biomarker Activity (AID 2284261). Conditions: primary human lung fibroblasts. The procedure:
BSK_MyoF is a cell-based, multiplexed-readout assay that uses lung fibroblasts, […], with measurements taken at 24 hours after chemical dosing in a microplate: 96-well plate.BSK_MyoF_IL8 is an assay component measured in the BSK_MyoF assay. It measures IL-8 antibody related to regulation of gene expression using ELISA technology.Data from the assay component BSK_MyoF_IL8 was analyzed at the endpoint, BSK_MyoF_IL8, in the positive analysis fitting direction relative to DMSO as the negative control and baseline of activity. Using a type of binding reporter, gain or loss-of-signal activity can be used to understand protein changes. To generalize the intended target to other relatable targets, this assay endpoint is annotated to the 'cytokine' intended target family, where the subfamily is 'interleukins'.
The levels of cell surface (or secreted, indicated by the prefix "s") biomarker endpoints were measured by ELISA. Overt cytotoxicity to cells in confluent adherent cultures (all systems other than the BT system) was assessed by measuring total protein levels using sulforhodamine B (SRB) staining in parallel cultures at the time of biomarker measurements, indicated as SRB endpoints. For proliferation assays for adherent cell types, individual cell types are cultured at sub-confluence and relative cell numbers quantified by SRB staining at time points optimized for each system (48 h: 3C and CASM3C systems; 72 h: BT and HDF3CGF systems; 96 h: SAg system). SRB was performed by staining cells with 0.1% SRB after fixation with 10% TCA and reading wells at 560 nm.Viability and proliferation of PBMC (T cells) was quantified by Alamar Blue reduction for the SAg and BT systems. For PBMC viability (referred to as PBMC Cytotoxicity within the assay endpoint names), cells were plated (75,000/well in a 96-well plate) and then chemical samples added for 1 h before addition of activators, SEB and TSST-1 (20 ng/mL final concentration each). Cells were incubated for 90 h. Then, Alamar Blue (20 uL/well) (Invitrogen, Cat DAL1100) was added for 6 h, and the plates were read with a fluorescence microplate reader at 546/580 nm (excitation/emission). For PBMC proliferation, cells were plated and activated as above but incubated for only 16 h prior to addition of Alamar Blue. Plates were read after 6 h.
Consider `Cc1ccc(N=Nc2c(O)ccc3ccccc23)c(C)c1`, for which the result was inactive.
Broadly, the AC50 is the midpoint of the concentration-response curve, whichever way the signal moves. As for `O=C(O)C(F)(F)OC(F)(F)C(F)(F)OC(F)(F)C(F)(F)OC(F)(F)C(F)(F)C(F)(F)C(F)(F)F`, the AC50 is 46.8 µM (active) and 44.5 µM (active).
With `CC(C)(C)c1ccc(O)c(O)c1`, the outcome was inactive.
In the case of `O=S(=O)(O)C(F)(F)C(F)(F)C(F)(F)C(F)(F)C(F)(F)C(F)(F)C(F)(F)C(F)(F)C(F)(F)C(F)(F)F`, the result was inactive.
The same measure, in the same setting: for `O=C(NCc1ncc(C(F)(F)F)cc1Cl)c1c(Cl)cccc1Cl` the value was “inactive”; for `CC[N+](CC)(CC)Cc1ccccc1`, “inactive”; for `Cc1ccc(C(=O)c2ccccc2)cc1`, “inactive”.
Same read-out and setting: for `O=C(NO)c1ccccc1` the value was “inactive”; for `O=C(O)CCC(F)(F)C(F)(F)C(F)(F)C(F)(F)C(F)(F)F`, “inactive”.
Regarding `CCCCCCCCCCCCCCCCCC[N+](C)(C)Cc1ccccc1`, the AC50 is 5.06 µM (active).
As to `C=CC(=C)CC/C=C(\C)CCC=C(C)C`, the result was inactive.
Still for that read-out and setting: in the case of `O=C(CC(=O)C(F)(F)C(F)(F)C(F)(F)F)c1cccs1` it was “inactive”.
The same measure, in the same setting: for `O=P(O)(O)CCC(F)(F)C(F)(F)C(F)(F)C(F)(F)C(F)(F)C(F)(F)F` the value was “inactive”; for `O=C(O)CCC(F)(F)C(F)(F)C(F)(F)C(F)(F)C(F)(F)C(F)(F)F`, “inactive”.
With `NC(=NCCCCCCN=C(N)/N=C(\N)Nc1ccc(Cl)cc1)/N=C(\N)Nc1ccc(Cl)cc1`, the AC50 was 5.05 µM (active).
Regarding `CCOC(=O)CN[C@@H](C(=O)N1CC[C@H]1C(=O)NCc1ccc(/C(N)=N/O)cc1)C1CCCCC1`, the result was inactive.
The same measure, in the same setting: for `CCCCCc1ccc(O)cc1` the value was “inactive”; for `C=CC(=O)OCCC(F)(F)C(F)(F)C(F)(F)C(F)(F)C(F)(F)C(F)(F)C(F)(F)C(F)(F)F`, “inactive”; for `OCCN1CN(CCO)CN(CCO)C1`, “inactive”.
As for `CN(Cc1cnc2nc(N)nc(N)c2n1)c1ccc(C(=O)N[C@@H](CCC(=O)O)C(=O)O)cc1`, the outcome was inactive.
With `CN(C)c1ccc(C(=C2C=CC(=[N+](C)C)C=C2)c2ccccc2)cc1`, the AC50 was 2.76 µM (active).
As for `O=P(O)(O)CCC(F)(F)C(F)(F)C(F)(F)C(F)(F)C(F)(F)C(F)(F)C(F)(F)C(F)(F)F`, the outcome was inactive.
Still for that read-out and setting: in the case of `CC1=NN(c2ccccc2)C(=O)C1` it was “inactive”.
The same measure, in the same setting: in the case of `C=CC(C)(CCC=C(C)C)OC(C)=O` (stereo not drawn) it was “inactive”.
As to `COc1cccc(O)c1`, the outcome was inactive.
For `CN(CCO)S(=O)(=O)C(F)(F)C(F)(F)C(F)(F)C(F)(F)C(F)(F)C(F)(F)C(F)(F)C(F)(F)F`, the outcome was inactive.
The same measure, in the same setting: for `C=COC(=O)C(C)(C)CCCCCC` the value was “inactive”.
On to `OCC(F)(F)C(F)(F)C(F)(F)C(F)(F)C(F)(F)C(F)(F)C(F)(F)C(F)(F)C(F)(F)C(F)(F)C(F)(F)F`, for which the result was inactive.
Still for that read-out and setting: in the case of `O=C1c2ccc(O)c(O)c2C(=O)c2c(O)ccc(O)c21` it was “inactive”.
For the compound `O=C1OC2(c3ccccc31)c1cc(I)c(O)c(I)c1Oc1c2cc(I)c(O)c1I`, the AC50 is 3.37 µM (active).
Consider `C[C@]12CC[C@@H]3c4ccc(O)cc4CC[C@H]3[C@@H]1C[C@@H](O)[C@@H]2O`, for which the outcome was inactive.
Same read-out and setting: for `Oc1cc2ccccc2cc1O` the value was “inactive”.
In the case of `Clc1ccc(Nc2nnc(Cc3ccncc3)c3ccccc23)cc1`, the result was inactive.
On to `COC1=CC(=O)C[C@@H](C)[C@]12Oc1c(Cl)c(OC)cc(OC)c1C2=O`, for which the outcome was inactive.
On the same count and under the same terms, for `COc1cc(OC)nc(NC(=O)NS(=O)(=O)Nc2ccccc2C(=O)N(C)C)n1` the value was “inactive”; for `CCCCC(CC)C(=O)OCCOCCOCCOCCOC(=O)C(CC)CCCC` (stereo not drawn), “inactive”; for `Cc1cccc2c1ccc1ccccc12`, “inactive”.
The same measure, in the same setting: in the case of `COCN(COC)c1nc(N(COC)COC)nc(N(COC)COC)n1` it was “inactive”.
